Assay outcomes from PubChem BioAssay.
Only some compounds are listed: those with a hit (about 4.3% of all), similar ones and a draw of the others.
HSF1 activator: HSF-1 activators, primary screen, NIH3T3-HGL cells, MG132 stress, luminescence, single point; NIH3T3-HGL HSF-1 luciferase reporter, 8 h; 100% = twice DMSO control signal; activation, % at 9 µM; actives 1.7% (n = 300,000);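 active = mean replicate activation of at least 50% with a set share of replicates each reaching 50%; inconclusive = only one of those two conditions met; inactive = mean below 50% and too few replicates reaching it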;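 also: 0% = median of the neutral control wells and 100% = twice that signal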
SMARCA2 act: SMARCA2 (BRM) function activators, primary screen, cell-based, luminescence, high throughput. MG213 cells, MMTV-luciferase reporter, dexamethasone, overnight. activation, % at 9.1 µM. actives 1% (n = 370,000). AID 652017, 2013; in the data active = activation above about 7.8%;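 also: 0% = vehicle wells and 100% = reference activator wells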
esBAF inh: Bmi1 luciferase reporter increase in mESCs, primary screen, esBAF inhibitor project, mouse ES cells, Bmi1 luciferase knock-in, single point. reporter increase, % at 12.5 µM. 24 h; 100% = twice the neutral-well signal. actives 2% (n = 350,000); in the data active = activation above about 40%; inconclusive = no clear call, values can overlap the other calls;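 also: 0% = median of the plate's neutral control wells and 100% = double that signal; a rise in the Bmi1 reporter signal indicates esBAF inhibition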
HSF1 inhib: HSF1 inhibitors in luciferase reporter cells, primary screen, cell-based, NIH3T3, luminescence | activity change, negative = inhibition, % at 7.5 µM (by protocol) | actives 0.77% (n = 300,000) | AID 2098, 2009 | NIH3T3-HGL HSE-luciferase, MG132-induced, luminescence 8 h; active compounds read low;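 active = more than half of replicate wells show activity change below -50%, luminescence cut by over half; inconclusive = some wells, but at most half, below -50%; inactive = no replicate well below -50%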;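 also: luciferase reports HSF-1 transcriptional activity via heat shock element; 0% = median of DMSO wells and -100% = zero luminescence signal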
MITF TRPM1 HTS: activators of MITF-driven TRPM1 promoter reporter, primary screen, cell-based, SK-MEL-5, luciferase, single point; SK-MEL-5 TRPM1-promoter luciferase, 24 h; % of positive control, neutral wells = 0; activation, % at 12.5 µM; actives 0.75% (n = 300,000);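 active = mean activation of at least 80% with every replicate also reaching 80%; inconclusive = mean reaches 80% but some replicate falls short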;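 also: 0% = neutral control wells and 100% = parthenolide positive control wells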
Wnt bcat act: Wnt/beta-catenin pathway activators, primary screen, cell-based, plate reader, single point; actives 1.2% (n = 300,000); activation, % at 9.35 µM; AID 743398, 2014; Wnt/beta-catenin reporter cell assay, activator; in the data active = activation above about 30%, passing the limit was not always enough; inconclusive = no clear call, values can overlap the other calls;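 also: 0% = neutral control wells and 100% = positive control wells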
Active calls of the source: *; ? = inconclusive; · = not tested or not shown.

SMILES	HSF1 activator	SMARCA2 act	esBAF inh	HSF1 inhib	MITF TRPM1 HTS	Wnt bcat act
CC=Cc1ccc2n(c1=O)C[C@H]1[C@H](CO)[C@@H](C(=O)NCc3ccccn3)[C@@H]2N1CC1CC1 (mixture of isomers)	·	·	-2	·	·	·
COc1ccc2[nH]cc(C(=O)CNc3nc(C)cs3)c2c1	-1	4	70*	-5	·	42*
CCc1nn(C(CC)C(=O)NCc2cccc(OC)c2OC)c(=O)c2cc3occc3n12 (centres undefined)	67*	-4	-6	20	-11	-1
COc1cccc(=O)c2c(C)n(-c3ccc(C(=O)O)cc3)c(C)c12	29	-3	·	3	3	0
O=C(CCC(NC(=O)OCc1ccccc1)C(=O)OCc1ccccc1)NCC(=O)OCc1ccccc1 (centres undefined)	-1	-3	0	-1	-8	-4
C[C@@H]1CN([C@H](C)CO)S(=O)(=O)c2ccc(C#Cc3ccccc3F)cc2O[C@H]1CN(C)C(=O)Cc1cccnc1	·	·	-6	·	·	·
COCC#Cc1ccc2c(c1)O[C@@H](CN(C)Cc1ccncc1)[C@@H](C)CN([C@@H](C)CO)S2(=O)=O	·	·	-2	·	·	·
C[C@@H]1CN([C@H](C)CO)C(=O)c2cc(NC(=O)Nc3ccccc3)ccc2O[C@H]1CN(C)C(=O)Nc1cccc2ccccc12	·	·	5	·	·	·
O=C(Nc1ccc2c(c1)OCCO2)c1ccc(Cl)c(Cl)c1	50	3	18	25	62	6
O=C(NC1CCCC(C(F)(F)F)C1)c1ccc([N+](=O)[O-])o1 (centres undefined)	·	7.9*	19	·	-65	0
COC(=O)CNC(=O)Cn1ccc2ccccc2c1=O	-39	-1	-10	-26	10	·
C[C@@H]1CN([C@H](C)CO)C(=O)c2cccc(NS(=O)(=O)c3cn(C)cn3)c2O[C@H]1CN(C)C(=O)Nc1ccc(C(F)(F)F)cc1	·	·	5	·	·	·
Nc1nc(Nc2cccc3ccccc23)nc(C2CCCC2=O)n1 (centres undefined)	53*	-4	·	7	·	2
O=C(NCCc1ccccc1)c1cccnc1	-22	2	26	-6	45	34*
CN1CCN(C(=O)C[C@@H]2CC[C@H]3[C@H](COc4ccc(NC(=O)C5CC5)cc4C(=O)N3C)O2)CC1	·	·	-9	·	·	·
c1ccc(CCc2nc(-c3ccccc3)no2)cc1	39	1	46*	16	71	1
CC(C)NC(=O)N(C)C[C@H]1OCCCC[C@H](C)Oc2ccc(NS(=O)(=O)c3ccccc3)cc2C(=O)N([C@@H](C)CO)C[C@H]1C	·	·	-3	·	·	·
N#Cc1nc(-c2cccc3ccccc23)oc1NCCN1CCCCC1	70*	2	6	55	·	4
Cc1cccc(NC(=O)c2cc(-c3cc(Cl)ccc3O)n[nH]2)c1	4	·	71*	10	108*	·
CC(NC(=O)COc1ncnc2cc([N+](=O)[O-])ccc12)c1ccccc1 (centres undefined)	-1	-1	·	1	-6	·
Cc1ccsc1/C=N/N1CCN(c2ccccc2)CC1	13	4	49*	7	63	19
Cc1cc(/C=C(\C#N)C(=O)Nc2ccccc2F)c(C)[nH]1	60*	2	29	10	106*	19
Cc1cccc(N2C(=O)CC(N(O)c3ccccc3)C2=O)c1 (centres undefined)	-4	1	61*	4	·	14
Cc1ccc(C)n1-c1ccc(C(=O)Nc2ccccc2)cc1	10	3	·	-5	44	102*
C=CCc1cccc(/C=N/NC(=O)c2ccccc2OC)c1O	30	3	44*	17	14	12
SMILES	HSF1 activator	SMARCA2 act	esBAF inh	HSF1 inhib	MITF TRPM1 HTS	Wnt bcat act
Cc1cc(/C=C2/C(=O)N(C)C(=S)N2C)ccc1N1CCCC1	74*	5	78*	39	55	44*
Clc1ccc(-n2ncc3c(NCCN4CCOCC4)ncnc32)cc1	-58	-5	-42	-54*	-7	-2
O=C1/C(=C/c2ccco2)CCc2ccccc21	17	7	·	5	22	24
CCCCc1c(C)c2ccc(OCC(C)=O)cc2oc1=O	·	5	63*	·	78	4
COc1ccc(NC(=O)Nc2ccc3c(c2)[C@H]2C[C@H](CC(=O)N4CCCCC4)O[C@@H](CO)[C@H]2O3)cc1	·	·	-4	·	·	·
COCC(=O)Nc1ccc2c(c1)[C@@H]1C[C@H](CC(=O)NCCc3ccccc3)O[C@H](CO)[C@@H]1O2	·	·	1	·	·	·
C[C@@H]1CN([C@H](C)CO)C(=O)Cc2cc(NC(=O)CCN3CCOCC3)ccc2O[C@@H]1CN(C)C(=O)Nc1ccccc1	·	·	3	·	·	·
C/C(=N\NC(=O)COc1ccccc1[N+](=O)[O-])c1cccs1	40	4	53*	5	64	35*
CNc1cc(C)c(C#N)c2nc3ccccc3n12	4	4	-5	-1	·	1
C[C@H]1CN([C@@H](C)CO)C(=O)Cc2cc(NC(=O)Nc3ccc(F)cc3)ccc2O[C@@H]1CN(C)S(=O)(=O)c1ccccc1	·	·	1	·	·	·
CC(O)CNC(=O)C1CCN(Cc2ccc(OCc3ccccc3)cc2)CC1 (centres undefined)	15	1	18	2	·	20
N#C/C(=C(/O)c1ccco1)c1nc2ccccc2s1	20	0	58*	12	43	4
CC(=O)Nc1ccc(C=C(C#N)c2ccc(C)cc2)cc1	·	0	?	·	·	47*
CC(C)NC(=O)Nc1ccc2c(c1)C(=O)N([C@H](C)CO)C[C@@H](C)[C@H](CN(C)Cc1ccncc1)O2	·	·	-3	·	·	·
COc1cccc(NC(=O)C2CCCN2C(=O)Nc2ccccc2)c1 (centres undefined)	-17	0	-3	-1	8	1
CN1CCN(C(=O)C[C@@H]2CC[C@@H]3[C@H](COC[C@@H](O)CN3CC3CCCCC3)O2)CC1	·	·	-1	·	·	·
CCSC1(SCC)N=C(N)C2(C#N)C(c3ccc(OC)c(OC)c3OC)C12C#N (centres undefined)	198*	3	-8	149	-36	·
COc1ccccc1/C=C(\C)C(=O)c1c(C)cc(C)[nH]c1=O	57*	-2	1	20	-5	-2
COc1cccc(CN(C)C[C@H]2OCc3ccccc3-c3ccccc3C(=O)N([C@H](C)CO)C[C@@H]2C)c1	·	·	-6	·	·	·
O=C(CN(c1cccc(C(F)(F)F)c1)S(=O)(=O)c1ccc(Cl)c([N+](=O)[O-])c1)NCc1ccccc1Cl	66*	-5	·	36	-54	·
O=C1CC(/C=C/c2ccc(Cl)cc2)=Nc2ccccc2N1	70*	6	33	63	42	3
Cc1noc(C)c1-c1ccc(C(=O)NC2CCCCC2)c2occc12	·	-1	53*	·	·	24
C[C@@H]1CN([C@H](C)CO)S(=O)(=O)c2ccc(-c3ccccc3)cc2O[C@H]1CN(C)Cc1cccc(F)c1	·	·	-12	·	·	·
CCN(Cc1cnn(C)c1)C(=O)c1cc(COc2ccc3c(c2)CCCC3)on1	26	6	46*	11	55	12
O=C1c2ccc(Oc3cccc([N+](=O)[O-])c3)cc2C(=O)N1c1ccccn1	19	-2	·	-1	-2	-6
